Data as given in the supplement of paper PMC10849652.
Of roughly 8,800 targets only a part is listed; those with a hit were picked by preference. About 0.5% of all pairs of compound and target were hits.

What was measured:
Experiment in all cases: log2 fold change, soluble protein after heating vs DMSO (PISA); higher = thermal stabilisation; K562 lysate, 10 uM; active = over 0.2 and 3.5 SD of the protein, either way, in both replicates (recomputed)
[1] = compound: NCC(=O)Nc1ccc(-n2nc(C(F)(F)F)cc2-c2ccc3c(ccc4ccccc43)c2)cc1
Procedure, shortened: (§1)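 The values are log-two fold changes in thermal stability compared with solvent controls and come from duplicates. They were obtained by TMTpro 16plex LC-MS/MS, with channel sums equalised, on the supernatant after 21,000xg for 90 min. That supernatant came from crude K562 extract at 1 mg/mL protein treated with 10 μM compound for 30 min, heated for 3 min across 48°C-58°C, pooled and brought to 0.5% NP-40 at 4°C.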

vorinostat = compound: O=C(CCCCCCC(=O)Nc1ccccc1)NO [vorinostat]
Procedure, shortened: as §1

silmitasertib = compound: O=C(O)c1ccc2c(c1)nc(Nc1cccc(Cl)c1)c1ccncc12 [silmitasertib]
Procedure, shortened: as §1

[2] = compound: O=C1NC(=O)C(c2cnc3ccccn23)=C1c1cn2c3c(cc(F)cc13)CN(C(=O)N1CCCCC1)CC2
Procedure, shortened: as §1

entospletinib = compound: c1cn2cc(-c3ccc4cn[nH]c4c3)nc(Nc3ccc(N4CCOCC4)cc3)c2n1 [entospletinib]
Procedure, shortened: as §1

Sequence of UniProt O43741 (O43741 whole entry, looked up): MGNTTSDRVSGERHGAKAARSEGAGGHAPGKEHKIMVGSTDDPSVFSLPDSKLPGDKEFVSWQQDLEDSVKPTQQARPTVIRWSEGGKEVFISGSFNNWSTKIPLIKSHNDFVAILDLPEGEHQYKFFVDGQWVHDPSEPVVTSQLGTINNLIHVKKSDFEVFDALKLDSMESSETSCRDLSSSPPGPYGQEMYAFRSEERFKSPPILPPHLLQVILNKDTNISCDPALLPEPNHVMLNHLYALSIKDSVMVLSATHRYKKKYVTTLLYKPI
Sequence of UniProt Q93096 (Q93096 whole entry, looked up): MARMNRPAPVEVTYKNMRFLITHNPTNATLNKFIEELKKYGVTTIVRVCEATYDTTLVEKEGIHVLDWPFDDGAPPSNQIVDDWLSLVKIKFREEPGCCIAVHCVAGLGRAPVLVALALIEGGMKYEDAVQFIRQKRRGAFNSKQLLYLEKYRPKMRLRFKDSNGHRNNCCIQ
Sequence of UniProt Q9Y6I8 (Q9Y6I8 whole entry, looked up): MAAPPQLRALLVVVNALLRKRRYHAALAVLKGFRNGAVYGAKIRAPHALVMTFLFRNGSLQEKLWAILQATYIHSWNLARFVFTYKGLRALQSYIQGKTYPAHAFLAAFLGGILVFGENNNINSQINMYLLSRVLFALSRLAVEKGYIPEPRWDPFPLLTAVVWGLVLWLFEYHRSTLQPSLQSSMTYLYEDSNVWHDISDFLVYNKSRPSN
Sequence of UniProt O00408 (O00408 whole entry, looked up): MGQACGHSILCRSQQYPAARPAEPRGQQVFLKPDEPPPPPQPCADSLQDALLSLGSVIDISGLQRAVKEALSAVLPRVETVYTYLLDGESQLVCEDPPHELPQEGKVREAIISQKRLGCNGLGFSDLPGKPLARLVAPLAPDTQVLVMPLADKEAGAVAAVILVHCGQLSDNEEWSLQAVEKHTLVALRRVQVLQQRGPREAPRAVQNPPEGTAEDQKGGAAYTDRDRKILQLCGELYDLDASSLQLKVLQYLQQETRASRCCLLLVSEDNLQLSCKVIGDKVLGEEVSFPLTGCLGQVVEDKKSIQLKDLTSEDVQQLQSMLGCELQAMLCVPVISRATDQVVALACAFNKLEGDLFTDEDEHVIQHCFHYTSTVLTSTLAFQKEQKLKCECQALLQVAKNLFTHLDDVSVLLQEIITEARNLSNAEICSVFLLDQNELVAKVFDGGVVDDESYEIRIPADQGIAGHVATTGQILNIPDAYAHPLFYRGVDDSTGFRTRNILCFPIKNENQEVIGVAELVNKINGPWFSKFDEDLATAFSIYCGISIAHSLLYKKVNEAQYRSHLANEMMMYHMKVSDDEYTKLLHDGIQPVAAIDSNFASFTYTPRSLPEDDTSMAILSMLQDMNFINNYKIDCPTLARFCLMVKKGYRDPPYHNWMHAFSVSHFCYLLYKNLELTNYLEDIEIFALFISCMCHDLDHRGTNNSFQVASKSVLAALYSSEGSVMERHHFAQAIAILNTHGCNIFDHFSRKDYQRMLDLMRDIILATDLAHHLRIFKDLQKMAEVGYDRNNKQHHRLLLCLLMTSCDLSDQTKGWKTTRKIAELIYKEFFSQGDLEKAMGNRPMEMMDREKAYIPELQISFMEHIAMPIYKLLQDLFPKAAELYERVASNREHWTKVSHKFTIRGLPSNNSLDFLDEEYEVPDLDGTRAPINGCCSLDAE
Sequence of UniProt P27986 (P27986 whole entry, looked up): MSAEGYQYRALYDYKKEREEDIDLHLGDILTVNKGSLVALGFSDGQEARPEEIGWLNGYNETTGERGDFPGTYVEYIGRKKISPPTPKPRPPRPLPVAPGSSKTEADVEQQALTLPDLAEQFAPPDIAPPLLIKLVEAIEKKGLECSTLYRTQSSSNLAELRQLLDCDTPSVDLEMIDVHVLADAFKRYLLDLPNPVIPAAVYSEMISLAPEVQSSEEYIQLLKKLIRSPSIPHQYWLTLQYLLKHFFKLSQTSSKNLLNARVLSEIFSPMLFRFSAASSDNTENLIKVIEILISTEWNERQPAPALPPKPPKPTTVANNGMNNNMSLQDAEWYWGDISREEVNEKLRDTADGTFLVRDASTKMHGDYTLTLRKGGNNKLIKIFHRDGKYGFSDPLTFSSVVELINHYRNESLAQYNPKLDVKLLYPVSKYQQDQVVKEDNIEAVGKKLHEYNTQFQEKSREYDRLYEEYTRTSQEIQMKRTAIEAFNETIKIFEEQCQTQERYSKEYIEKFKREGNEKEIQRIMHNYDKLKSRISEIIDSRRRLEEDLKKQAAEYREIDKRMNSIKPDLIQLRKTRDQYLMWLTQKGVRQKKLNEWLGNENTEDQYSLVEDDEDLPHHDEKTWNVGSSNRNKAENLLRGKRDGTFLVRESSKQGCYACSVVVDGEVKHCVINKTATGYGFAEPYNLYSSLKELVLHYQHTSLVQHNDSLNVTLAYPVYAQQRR
Sequence of UniProt Q9UBV8 (Q9UBV8 whole entry, looked up): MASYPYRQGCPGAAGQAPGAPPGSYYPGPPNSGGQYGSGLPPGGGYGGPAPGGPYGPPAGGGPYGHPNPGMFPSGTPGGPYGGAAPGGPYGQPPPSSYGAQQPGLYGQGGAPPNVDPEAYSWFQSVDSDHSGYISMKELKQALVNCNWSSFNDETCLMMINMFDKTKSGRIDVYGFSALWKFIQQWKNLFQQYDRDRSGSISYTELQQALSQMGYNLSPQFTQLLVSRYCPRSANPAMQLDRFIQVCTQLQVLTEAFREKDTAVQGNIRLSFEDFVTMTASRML
Sequence of UniProt Q13362 (Q13362 whole entry, looked up): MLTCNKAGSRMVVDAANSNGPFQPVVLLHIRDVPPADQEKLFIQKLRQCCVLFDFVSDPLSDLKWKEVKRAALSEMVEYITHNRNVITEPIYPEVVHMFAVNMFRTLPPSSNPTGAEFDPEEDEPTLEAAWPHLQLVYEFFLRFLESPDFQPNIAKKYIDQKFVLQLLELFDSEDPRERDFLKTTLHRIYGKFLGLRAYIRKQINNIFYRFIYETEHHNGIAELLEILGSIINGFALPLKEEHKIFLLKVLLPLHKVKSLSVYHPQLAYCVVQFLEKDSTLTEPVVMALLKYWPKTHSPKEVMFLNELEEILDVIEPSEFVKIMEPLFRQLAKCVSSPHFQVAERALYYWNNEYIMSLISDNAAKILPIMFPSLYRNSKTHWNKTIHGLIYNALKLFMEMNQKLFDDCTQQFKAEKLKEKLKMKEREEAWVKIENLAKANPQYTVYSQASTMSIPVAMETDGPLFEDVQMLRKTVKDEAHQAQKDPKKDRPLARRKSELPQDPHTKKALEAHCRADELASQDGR
Sequence of UniProt Q8TD55 (Q8TD55 whole entry, looked up): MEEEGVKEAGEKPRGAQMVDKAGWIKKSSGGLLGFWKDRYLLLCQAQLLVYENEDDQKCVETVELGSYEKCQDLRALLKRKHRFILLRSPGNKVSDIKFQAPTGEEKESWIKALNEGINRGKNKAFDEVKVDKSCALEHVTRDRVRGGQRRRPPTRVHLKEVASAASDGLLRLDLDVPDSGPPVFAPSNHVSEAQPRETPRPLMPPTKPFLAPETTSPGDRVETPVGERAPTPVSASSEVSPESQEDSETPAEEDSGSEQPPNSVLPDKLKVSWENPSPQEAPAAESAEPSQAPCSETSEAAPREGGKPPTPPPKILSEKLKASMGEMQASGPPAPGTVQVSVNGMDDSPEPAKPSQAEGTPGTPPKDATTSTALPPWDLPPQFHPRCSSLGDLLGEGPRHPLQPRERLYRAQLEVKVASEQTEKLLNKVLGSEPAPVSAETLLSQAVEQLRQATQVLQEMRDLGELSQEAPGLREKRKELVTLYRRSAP
Sequence of UniProt P67775 (P67775 whole entry, looked up): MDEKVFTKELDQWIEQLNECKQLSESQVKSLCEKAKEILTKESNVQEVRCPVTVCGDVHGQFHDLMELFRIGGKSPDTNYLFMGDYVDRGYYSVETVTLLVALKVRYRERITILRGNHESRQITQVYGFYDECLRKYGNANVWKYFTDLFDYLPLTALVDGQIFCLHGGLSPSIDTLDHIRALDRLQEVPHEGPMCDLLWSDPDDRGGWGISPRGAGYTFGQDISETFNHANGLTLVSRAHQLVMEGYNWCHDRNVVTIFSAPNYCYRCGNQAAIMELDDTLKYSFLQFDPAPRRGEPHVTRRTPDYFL
Sequence of UniProt P54278 (P54278 whole entry, looked up): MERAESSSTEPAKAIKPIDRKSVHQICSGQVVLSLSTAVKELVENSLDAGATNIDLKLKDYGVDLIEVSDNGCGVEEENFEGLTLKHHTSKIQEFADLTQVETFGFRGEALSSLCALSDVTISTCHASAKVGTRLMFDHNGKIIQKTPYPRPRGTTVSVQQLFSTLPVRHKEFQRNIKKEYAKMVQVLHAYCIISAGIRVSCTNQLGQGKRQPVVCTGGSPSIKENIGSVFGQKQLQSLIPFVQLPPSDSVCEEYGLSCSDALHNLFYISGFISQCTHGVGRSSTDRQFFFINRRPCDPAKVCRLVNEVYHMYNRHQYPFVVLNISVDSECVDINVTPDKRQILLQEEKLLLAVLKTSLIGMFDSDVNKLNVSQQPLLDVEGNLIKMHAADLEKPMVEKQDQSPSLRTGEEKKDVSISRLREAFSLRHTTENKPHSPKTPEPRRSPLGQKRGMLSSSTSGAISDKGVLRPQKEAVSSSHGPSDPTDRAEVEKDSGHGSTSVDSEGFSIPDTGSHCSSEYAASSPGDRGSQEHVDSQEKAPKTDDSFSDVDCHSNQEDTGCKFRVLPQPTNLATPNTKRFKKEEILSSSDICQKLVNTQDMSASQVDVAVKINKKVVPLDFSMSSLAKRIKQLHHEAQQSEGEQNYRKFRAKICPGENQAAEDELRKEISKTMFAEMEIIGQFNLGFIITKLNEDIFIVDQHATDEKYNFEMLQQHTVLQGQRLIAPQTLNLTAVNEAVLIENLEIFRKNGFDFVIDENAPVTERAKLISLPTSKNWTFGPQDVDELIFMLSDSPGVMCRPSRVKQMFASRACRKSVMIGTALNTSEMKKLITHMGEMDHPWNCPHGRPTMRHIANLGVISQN
Sequence of UniProt Q9H0N5 (Q9H0N5 whole entry, looked up): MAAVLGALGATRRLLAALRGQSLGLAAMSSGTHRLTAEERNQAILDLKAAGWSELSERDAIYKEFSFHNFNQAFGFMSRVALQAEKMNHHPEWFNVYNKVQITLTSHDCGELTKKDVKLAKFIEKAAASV

Row | Target | log2 fold change [1] | log2 fold change (vorinostat) | log2 fold change (silmitasertib) | log2 fold change [2] | log2 fold change (entospletinib)
1 | PRKACB isoform 2 (UniProt P22694) | -0.014 (inactive) | -0.018 (inactive) | 0.054 (inactive) | 0.002 (inactive) | 0.042 (inactive)
2 | PRKAR2B (UniProt P31323) | 0.014 (inactive) | -0.093 (inactive) | 0.009 (inactive) | 0.025 (inactive) | -0.055 (inactive)
3 | PRKAB2 (UniProt O43741) | -0.006 (inactive) | -0.009 (inactive) | 0.111 (inactive) | 0.096 (inactive) | 0.013 (inactive)
4 | PPP2CA (UniProt P67775) | -0.079 (inactive) | 0.076 (inactive) | -0.021 (inactive) | -0.004 (inactive) | 0 (inactive)
5 | PIK3R1 (UniProt P27986) | -0.035 (inactive) | -0.206 (inactive) | 0.213 (inactive) | 0.022 (inactive) | 0.03 (inactive)
6 | PRKRA (UniProt O75569) | 0.023 (inactive) | -0.773 (active) | -0.022 (inactive) | 0.024 (inactive) | 0.041 (inactive)
7 | PPP1R12B isoform 6 (UniProt O60237) | 0.168 (inactive) | -0.063 (inactive) | 0.091 (inactive) | -0.005 (inactive) | -0.052 (inactive)
8 | PTP4A1 (UniProt Q93096) | 0.019 (inactive) | -0.292 (active) | -0.003 (inactive) | 0.014 (inactive) | -0.009 (inactive)
9 | PPP2R5C isoform 4 (UniProt Q13362) | 0.075 (inactive) | 0.082 (inactive) | -0.067 (inactive) | 0.074 (inactive) | -0.012 (inactive)
10 | PTPN6 isoform 4 (UniProt P29350) | -0.001 (inactive) | -0.039 (inactive) | 0.078 (inactive) | 0.006 (inactive) | 0.107 (inactive)
11 | PDE2A (UniProt O00408) | 0.195 (inactive) | 0.117 (inactive) | 0.022 (inactive) | 0.071 (inactive) | 0.01 (inactive)
12 | PRPF6 (UniProt O94906) | 0.002 (inactive) | -0.262 (active) | 0.047 (inactive) | 0.004 (inactive) | 0.026 (inactive)
13 | PMS2 (UniProt P54278) | 0.064 (inactive) | -0.384 (active) | 0.026 (inactive) | 0.027 (inactive) | 0.001 (inactive)
14 | PTPN1 (UniProt P18031) | -0.005 (inactive) | -0.29 (active) | 0.04 (inactive) | 0.012 (inactive) | 0.048 (inactive)
15 | PDE4DIP (UniProt E9PS60) | 0.002 (inactive) | -0.157 (inactive) | 0.082 (inactive) | 0.039 (inactive) | 0.103 (inactive)
16 | PPIE (UniProt Q9UNP9) | 0.024 (inactive) | 0.096 (inactive) | 0.035 (inactive) | -0.045 (inactive) | -0.036 (inactive)
17 | PXMP4 (UniProt Q9Y6I8) | 0.038 (inactive) | 0.295 (inactive) | 0.134 (inactive) | 0.021 (inactive) | -0.004 (inactive)

Row | Target | log2 fold change [1] | log2 fold change (vorinostat) | log2 fold change (silmitasertib) | log2 fold change [2] | log2 fold change (entospletinib)
18 | PDXDC1 (UniProt Q6P996) | -0.041 (inactive) | -0.233 (active) | 0.038 (inactive) | 0.018 (inactive) | -0.019 (inactive)
19 | PPT2 isoform 3 (UniProt Q9UMR5) | 0.055 (inactive) | 0.398 (active) | 0.034 (inactive) | -0.018 (inactive) | -0.006 (inactive)
20 | PTS (UniProt Q03393) | 0.053 (inactive) | 0.006 (inactive) | 0.009 (inactive) | -0.151 (inactive) | 0.032 (inactive)
21 | PPP2R5B (UniProt Q15173) | 0.077 (inactive) | -0.075 (inactive) | -0.007 (inactive) | -0.065 (inactive) | 0.028 (inactive)
22 | PDS5A (UniProt Q29RF7) | -0.001 (inactive) | -0.525 (active) | 0.073 (inactive) | -0.01 (inactive) | 0.047 (inactive)
23 | PFKFB3 isoform 4 (UniProt Q16875) | 0.025 (inactive) | -0.34 (active) | 0.108 (inactive) | 0.017 (inactive) | -0.006 (inactive)
24 | PHKG2 (UniProt P15735) | -0.029 (inactive) | 0.013 (inactive) | 0.008 (inactive) | -0.022 (inactive) | 0.026 (inactive)
25 | PDCD10 (UniProt Q9BUL8) | -0.009 (inactive) | 0.158 (inactive) | -0.001 (inactive) | -0.037 (inactive) | 0.011 (inactive)
26 | PLEKHO2 (UniProt Q8TD55) | 0.045 (inactive) | -0.103 (inactive) | 0.347 (inactive) | -0.018 (inactive) | 0.082 (inactive)
27 | PDPK1 (UniProt O15530) | -0.056 (inactive) | -0.246 (inactive) | 0.09 (inactive) | 0.004 (inactive) | -0.007 (inactive)
28 | PICALM (UniProt H0YEH1) | -0.048 (inactive) | 0.037 (inactive) | -0.045 (inactive) | -0.075 (inactive) | -0.237 (inactive)
29 | PIP4P2 (UniProt Q8N4L2) | 0.004 (inactive) | 0.029 (inactive) | 0.034 (inactive) | 0.034 (inactive) | -0.05 (inactive)
30 | PIK3CG (UniProt P48736) | -0.111 (inactive) | -0.037 (inactive) | 0.04 (inactive) | -0.027 (inactive) | -0.073 (inactive)
31 | PDCD4 (UniProt Q53EL6) | 0.004 (inactive) | -0.378 (active) | 0.014 (inactive) | 0.003 (inactive) | 0.038 (inactive)
32 | PCBD2 (UniProt Q9H0N5) | 0.008 (inactive) | 0.034 (inactive) | 0.01 (inactive) | -0.006 (inactive) | 0.003 (inactive)
33 | PEF1 (UniProt Q9UBV8) | -0.186 (inactive) | 0.467 (active) | -0.005 (inactive) | -0.008 (inactive) | -0.009 (inactive)
